In PubChem BioAssay AID588382 (National Center for Advancing Translational Sciences (NCATS), 2011):
The campaign covered roughly 1,300 compounds. About 150 (12%) were called active. About 30% were inconclusive and are not listed. The list comes from a sample in which actives are over-represented; it also holds similar structures and randomly drawn compounds. Values without a mark were called inactive. The call rests on the fitted dose curve; in most records, active means well fitted cell-killing curve with a large enough effect; inconclusive means small, poorly fitted or top-dose-only effect, or effect the other way; inactive means flat fitted curve, though single readings scatter.

test: qHTS of small molecules that selectively kill Giardia lamblia: Hit Validation in HepG2 cytotox; details: cell viability; Potency: HepG2 cytotoxicity; series mostly up to 38.3 µM; activity change, negative = cytotoxicity: at the top concentration;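 further: compound exposure lasted overnight at 37 deg C; nearly all actives have a fitted effect of over 55% in size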;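 on activity change, negative = cytotoxicity: viability measured as cellular ATP by ATPLite luminescence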
Text: Giardia lamblia is a human pathogen afflicting impoverished nations, and the most common cause of outbreaks of diarrhea in the United States. Giardia has been classified by the CDC as a category B bioterrorism organism. The favored anti giardiasis drugs in the US are metronidazole or tinidazole, compounds that have undesirable side effects. Moreover, increasing resistance to drug regimes and recurrence are a concern. It is thus clear that alternative drug treatments are needed.
In a collaboration between the University of Maryland, College Park and the NIH Chemical Genomics Center, a bioluminescence Giardia viability assay based on the trophozoites' ATP content was developed. This assay is suitable for high throughput screening, and miniaturized the assay for compound screening in 1536-well plates. The goal of the project is to screen the Molecular Libraries Small Molecule Repository (MLSMR) for compounds that selectively kill Giardia trophozoites. This counterscreen looks at the toxicity of the compounds against the human HepG2 cell line.
NIH Chemical Genomics Center [NCGC]
NIH Molecular Libraries Probe Centers Network [MLPCN]
Assay Submitter (PI): Osnat Herzberg, University of Maryland, College Park, MD.
4 uL of HepG2 cells ae dispensed into white 1536-well plates. They are incubated overnight at 37 deg C and then 23 nL of compounds are transferred to the wells with a pintool. Plates are incubated overnight at 37 deg C. 2 uL of ATPLite is added and the plates are incubated for 15 min at room temperature before they are read on the ViewLux for luminiescence.
On the % scale 0 is the no-effect control and ±100 the full control effect; potency means the concentration at half of the fitted maximal effect.

SMILES | activity change, negative = cytotoxicity [%] | Potency
CN(C)c1ccc(/C=C(/NC(=O)c2ccccc2)C(=O)N/N=C/c2ccc([N+](=O)[O-])c(O)c2)cc1 | 9.79 | –
Cc1ccc(C(=O)c2c3ccc([N+](=O)[O-])cc3[n+]([O-])n2CCC(N)=O)cc1 | 19 | –
Cc1ccc(CSc2nc3ccncc3[nH]2)cc1 | – | 0.369 µM (active)
Cc1cc(C)cc(N=c2c([N+](=O)[O-])nn(-c3ccc4c(c3)OCCO4)n2O)c1 | -0.929 | –
COc1cc2nc(N3CCN(c4cc(C)ccc4C)CC3)nc(N)c2cc1OC | – | 9.27 µM (active)
COc1ccc(CNC(=O)COc2cccnc2[N+](=O)[O-])cc1OC | 6.39 | –
O=c1cc[nH]c2ccc([N+](=O)[O-])cc12 | 22.3 | –
O=[N+]([O-])c1ccc(/C=C/C2=NN(c3ccccc3)C(c3ccco3)C2)o1 (stereo not given) | 0.147 | –
COc1ccc2c3n([n+]([O-])c2c1)CCN=C3c1cc(Cl)c(N)c(Cl)c1 | 12.3 | –
COCCn1c(C)cc(C(=O)COc2ccc(C)nc2[N+](=O)[O-])c1C | -1.94 | –
CCCC12CN3CC(C)(CN(C1)C3c1ccc([N+](=O)[O-])o1)C2=O (stereo not given) | 23.5 | –
O=C(Nc1ccc(-c2nc3ncccc3o2)cc1)c1ccc([N+](=O)[O-])o1 | – | 4.65 µM (active)
COc1ccc2c(c1)C1OCCC1C(c1ccco1)N2 (stereo not given) | – | 10.4 µM (active)
Cc1ccc(CC(=O)Nc2ncc([N+](=O)[O-])s2)cc1 | 3.03 | –
Cc1ncc([N+](=O)[O-])n1CCOC(=O)NC(NCc1ccccc1)C(Cl)(Cl)Cl (stereo not given) | 6.73 | –
Cc1ccc2c(c1)c1nc3ccccc3nc1n2C | -4.9 | –
CC(Oc1cccnc1[N+](=O)[O-])C(=O)Nc1cccc(Cl)c1 (stereo not given) | 9.9 | –
COc1cc(Nc2ccc(C)cc2)c([N+](=O)[O-])nc1[N+](=O)[O-] | 14.5 | –
Cc1nc2c(N=Nc3ccccc3F)c(N)nn2c(N)c1C#N | 2.35 | –
O=[N+]([O-])c1nn(-c2ccc3c(c2)OCCO3)n(O)c1=NCCCO | 6.86 | –
CCOC(=O)N1C(C)CN(/[N+]([O-])=N/Oc2ccc([N+](=O)[O-])cc2[N+](=O)[O-])CC1C (stereo not given) | 5.98 | –
O=[N+]([O-])c1cc(C(F)(F)F)ccc1Oc1cccnc1[N+](=O)[O-] | 13.1 | –
Cc1cc(C(=O)COc2cccnc2[N+](=O)[O-])c(C)n1Cc1ccco1 | 10 | –
O=[N+]([O-])c1nn(-c2ccc3c(c2)OCCO3)n(O)c1=NC1CCN(Cc2ccccc2)CC1 | -1.51 | –
Cc1c(Br)c([N+](=O)[O-])nn1C(C)C(=O)Nc1ccc2c(c1)OCO2 (stereo not given) | -1.69 | –

SMILES | activity change, negative = cytotoxicity [%] | Potency
O=C(NCc1ccccn1)C1CCCN(S(=O)(=O)c2cc(Cl)ccc2Cl)C1 (stereo not given) | – | 3.69 µM (active)
Cc1ccc(S(=O)(=O)CC(=O)Nc2ncc([N+](=O)[O-])s2)cc1 | 1.79 | –
CCC(=O)N1CCN(c2ccc(Cl)cc2NC(=O)c2ccc([N+](=O)[O-])o2)CC1 | 13 | –
CC1C/C(=C/c2ccncc2)C(=O)/C(=C/c2ccncc2)C1 (stereo not given) | – | 2.07 µM (active)
O=[N+]([O-])c1ccc(CN2CCN(c3ccc(F)cc3)CC2)o1 | 16.3 | –
COc1cc(/C=C/c2onc(C)c2[N+](=O)[O-])cc(OC)c1OC | 0.264 | –
CCc1ccc([C@@H]2CC=C(C(=O)O)[C@H](c3cccc(Cl)c3)N2S(=O)(=O)c2ccc(C)cc2)cc1 | 18.9 | –
CN(C)c1ccc(C2Nc3cccc4cccc(c34)N2)cc1 | -11.1 | –
NC(=O)c1ccc(Nc2ccc([N+](=O)[O-])cc2[N+](=O)[O-])cc1 | -4.24 | –
Cc1c(NC(=O)c2cc(-c3ccc(Cl)c(Cl)c3)on2)c(=O)n(-c2ccccc2)n1C | 4.57 | –
COc1ccc2c3n([n+]([O-])c2c1)CCN=C3c1ccc(Cl)cc1 | – | inactive
Cn1cc([N+](=O)[O-])c(C(=O)Nc2sc3c(c2C#N)CCC3)n1 | – | 2.33 µM (active)
CN1C(=O)/C(=C/c2cccc(Cl)c2)Sc2ccc(C(=O)N3CCCC3)cc21 | -2.18 | –
CN(C)c1ccc(N=Nc2ccccc2C(=O)O)cc1 | 2.67 | –
CC(=O)N1CCc2c(sc(NC(=O)c3ccc([N+](=O)[O-])o3)c2C#N)C1 | – | 3.29 µM (active)
COCCNc1cc(NCCOC)c([N+](=O)[O-])cc1[N+](=O)[O-] | 3.46 | –
O=[n+]1c2c(n([O-])c3cc(Br)ccc31)CCC2 | 22.2 | –
O=C(Cc1ccc(-n2c(=O)c3sccc3n(CC(=O)Nc3ccccc3)c2=O)cc1)NCc1ccco1 | 10.6 | –
O=C(COc1cccnc1[N+](=O)[O-])Nc1ccc(F)cc1 | 4.27 | –
Cc1[nH]c2ccccc2c1C(=O)C(C)OC(=O)c1ccc([N+](=O)[O-])o1 (stereo not given) | 22.2 | –
Cc1[nH]n(S(=O)(=O)Cc2ccccc2)c(=O)c1N=Nc1ccccc1Cl | 10.9 | –
N/C(=N\OC(=O)c1ccc(Cl)cc1[N+](=O)[O-])c1ccccn1 | -18.8 | –
NS(=O)(=O)c1ccc(Nc2ncccc2[N+](=O)[O-])cc1 | 7.7 | –
O=[N+]([O-])c1nn(-c2ccc3c(c2)OCCO3)n(O)c1=NCc1ccc(F)cc1 | 23.9 | –
Cc1cc(C2=NNC(=NC3CC3)SC2)c(C)n1-c1ccccc1F | – | 0.927 µM (active)
